Laboratory results from ChEMBL document CHEMBL4513216, “Probing the Open Global Health Chemical Diversity Library for Multistage-Active Starting Points for Next-Generation Antimalarials” (ACS Infect Dis, 2020).
Out of some 69,000 compounds screened, about 8,600 (12%) showed an effect of 50% or more. Only a selection was taken, and strong results are over-represented in it overall.

Tested on: Plasmodium berghei
Experiment: Screen against P. berghei liver stage (PbLuc), transformed with Luciferase, at 10uM
Assay type: functional, HepG2
Conditions: tested at 10 uM

SMILES	INHIBITION [%]
COCCN1CCOCC12CCN(c1nccs1)CC2	53.9
O=C1CC(c2ccc(F)cc2)c2snc(C(=O)O)c2N1 (stereo not drawn)	15.9
CSCCC(=O)N1CCCN(Cc2cnn(C(C)C)c2)CC1	4.71
NC(=O)C1CCCN1Cc1cccc(NC(=O)c2cc(Cl)cc(Cl)c2)c1 (stereo not drawn)	68.8
O=C(NCCCN1CCOCC1)Nc1cnc2cc(Cl)ccc2c1O	35.8
Cc1noc(C)c1S(=O)(=O)NC(=O)COc1ccc(C(C)C)cc1	4.1
CN(CC1CCOC1)c1ncc(Br)cn1 (stereo not drawn)	12.8
Cc1nc(C)c(Cc2nc(C3CC3)n[nH]2)c(=O)[nH]1	29
Cc1oc2c(c1C(=O)N1CC[C@H](O)[C@]3(CCCO3)C1)CCCC2	3.75
COc1c(CNC2CCOc3c(F)cccc32)c(C)nn1C (stereo not drawn)	20
COc1ccc(CN(CCC#N)CCN2CCOCC2)c(OC)c1	31.9
O=C(c1ccc2cc[nH]c2c1)N1CCCN(Cc2cscn2)CC1	13.6
Cc1nn(C)c2cnn(Cc3ccc(C(=O)NCC4CCCO4)o3)c12 (stereo not drawn)	17.6
OC(CNc1nc(C2CCCC2)nc2c1CCNCC2)C(F)(F)F (stereo not drawn)	52.1
COc1ccccc1N1CCN(C(=O)c2ccnc(N(C)C)c2)CC1	77.15
Fc1ccc(CN2CCO[C@H]3[C@H](OCC4CC4)CC[C@@H]32)cc1	-30.8
Cc1occc1CNC(=O)C1CCN(C(=O)OC(C)(C)C)C1 (stereo not drawn)	-2.27
CN(Cc1cnn(C)c1)C(=O)NCCc1ccc2c(c1)OCCO2	-2.862
Cc1nc(C)n(CCC(=O)N2CCc3ncc(Cl)cc3C2)n1	24.4
Cc1cnccc1-n1nc(C(C)C)nc1CCc1cnccn1	-3.12
COCCCN1CCN(CCOC)C(C)C1 (stereo not drawn)	-23.8
COc1ccc(CN2CC[C@@H]3[C@H]2CCC(=O)N3c2cnn(C)c2)cc1	61.9
CCC1CN(CC(=O)NCCN2CCCC2)c2ccccc2S1 (stereo not drawn)	18.3
CC(=O)N1CCCC2(CCN(C(=O)c3ccc(Cl)c(C(F)(F)F)c3)C2)C1 (stereo not drawn)	32.2
CC(C)(C)S(=O)(=O)c1ccc(N2CCC(n3cccn3)CC2)cn1	-8.66
COc1ccc(CNC(=O)NCc2nc(C)c(C)s2)cn1	48.5
Cc1cnn(CC2CCCN2C(=O)c2ccc(F)cc2Cl)c1 (stereo not drawn)	-81.1

SMILES	INHIBITION [%]
COC(=O)COc1c(F)cc(Br)cc1C(C)=O	8.24
Cc1cnn(CC2CCCN2C(=O)c2nccnc2N)c1 (stereo not drawn)	43.2
CC1(C(=O)N2CCSCC2)CNCCO1 (stereo not drawn)	34.825
CC(C)(C)C(=O)NCCC(=O)NCCc1ccn(-c2ccccc2)n1	23.4
Cc1nc(COCc2cnc3n2CCN(C)C3C)cs1 (stereo not drawn)	52.3
Cc1nc2ncccn2c1C(=O)N1CCc2[nH]cnc2C1	22.5
O=C(NCc1cccnc1-n1cncn1)C1CC2(CCNCC2)CN1 (stereo not drawn)	20.2
CC(Oc1ccc(F)cc1F)C(=O)N1CCC2(CCCO2)CC1 (stereo not drawn)	14.9
CCC(O)CN(c1ccccc1)S(=O)(=O)c1cnc(C)s1 (stereo not drawn)	37.8
Cc1ccc(NC2CCN(C(=O)c3ccc(C)o3)CC2)nn1	51.65
CSc1ncc(CNCC2(N3CCCCC3)Cc3ccccc3C2)cn1	72.4
Cc1nn(C)cc1CN(Cc1ccccn1)Cc1ccccc1Cl	48
CC(NCCCn1cccn1)c1ccc(N2CCCS2(=O)=O)cc1 (stereo not drawn)	5.58
Cc1cc(N2CCN(C(=O)c3cnn(C(C)C)c3)CC2)cc(C)n1	3
CC(C)(C)OC(=O)N1CCN(c2ccc(F)cc2)CC1C(=O)O (stereo not drawn)	-5.8
CNC(=O)NC(=O)CN1CCCC(Cc2ccccc2OC)C1 (stereo not drawn)	-43.6
COCCNC(=O)C1CN(Cc2nccs2)Cc2ccnn2C1 (stereo not drawn)	29.9
Cc1csc(CNC(=O)N(C)Cc2cnn(C)c2)n1	54.4
CCN(C)c1ccc(CNC(=O)c2cc(C(N)=O)cs2)cc1F	-59.2
CCCc1cc(CNC(=O)C2CCOc3ccccc3C2)on1 (stereo not drawn)	26.8
CN1CCc2nc(C3CCN(C(=O)CCC4CCCC4)CC3)ncc2C1	85.9
CC(C)(C)OC(=O)NC1CCC(NC(=O)c2ccc[nH]2)CC1 (stereo not drawn)	12.7
O=C(NCC(O)c1ccccc1C(F)(F)F)c1cccnc1 (stereo not drawn)	-2.97
COc1cc(C)ccc1OCc1nc(C(=O)N2CCCC2)co1	37.8
Cc1noc(C2CCN(C(=O)Nc3ccc(N(C)C)nc3)CC2)n1	24.95
CCN(Cc1nc2c(cnn2C)c(=O)[nH]1)c1ccccc1	46.2
